Measurements as given in the supplement of paper PMC8371130.
Where a name gives a salt, the structure may show the parent alone.

Test system: HL-1
Assay: relative cell viability (CellTiter-Glo) vs DMSO control (% of DMSO control); higher = more viable cells
Conditions: oxygen condition: normoxia 72 h; 40 nM
Summary of the method: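 Compounds at 40, 200, 1000 or 5000 nM in 0.01% DMSO were added to HL-1 mouse atrial cardiomyocytes plated at 1000 cells per well in 384-well plates. The next day, cells were exposed to 1% O2 for 48 h and then reoxygenated for 24 h, or left in normoxia for the same time. Viability was read with CellTiter-Glo luminescence and normalised to vehicle-treated controls.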

Structure (SMILES)	relative cell viability
C#CCC(Cc1cnc2nc(N)nc(N)c2n1)c1ccc(C(=O)N[C@@H](CCC(=O)O)C(=O)O)cc1 (stereo not given in full) [Pralatrexate]	44.3
CCOCC(O)COc1ccc(NC(=O)CC[S+](C)C)cc1 (stereo not given) [Suplatast tosylate]	101
CCN(CC)CCOC(=O)C(c1ccccc1)c1ccccc1 [Adiphenine HCl]	101
NC(=O)c1cn(Cc2c(F)cccc2F)nn1 [Rufinamide]	106
COc1nc(C)nc(Cl)c1NC1=NCCN1 [Moxonidine]	110
NC(=O)c1ncn([C@@H]2O[C@H](CO)[C@@H](O)[C@H]2O)n1 [Ribavirin]	100
CN1CCC(=C2c3ccccc3CC(=O)c3sccc32)CC1 [Ketotifen fumarate]	99.8
O=C1c2ccccc2C(=O)C1c1ccccc1 [Phenindione]	108
O=P(O)(O)C(Cl)(Cl)P(=O)(O)O [Clodronate Disodium]	117
COc1ccc2[nH]c([S@@+]([O-])Cc3ncc(C)c(OC)c3C)nc2c1 [Esomeprazole sodium]	94.1
CO[C@H]1C(=O)[C@]2(C)[C@@H](OC)C[C@H]3OC[C@@]3(OC(C)=O)[C@H]2[C@H](OC(=O)c2ccccc2)[C@]2(O)C[C@H](OC(=O)[C@H](O)[C@@H](NC(=O)OC(C)(C)C)c3ccccc3)C(C)=C1C2(C)C [Cabazitaxel]	24.7
Nc1cccc2c1CN(C1CCC(=O)NC1=O)C2=O (stereo not given) [Lenalidomide]	113
CCCN[C@H]1CCc2nc(N)sc2C1 [Pramipexole]	98.2
C#C[C@]1(O)CC[C@H]2[C@@H]3CCc4cc(O)ccc4[C@H]3CC[C@@]21C [Ethinyl Estradiol]	107
Cc1cnc(C(=O)NCCc2ccc(S(=O)(=O)NC(=O)NC3CCCCC3)cc2)cn1 [Glipizide]	106
O=C1N=C(O)NC1(c1ccccc1)c1ccccc1 [Phenytoin sodium]	94.5

Same assay, conditions: oxygen condition: normoxia 72 h; 200 nM

Structure (SMILES)	relative cell viability
N[C@@H](CSCCCO)C(=O)O [Fudosteine]	109
Nc1nnc(-c2cccc(Cl)c2Cl)c(N)n1 [Lamotrigine]	96.1
Cn1nnc2c(C(N)=O)ncn2c1=O [Methazolastone]	106
COCCc1ccc(OCC(O)CNC(C)C)cc1 (stereo not given) [Metoprolol tartrate]	103
CC(=O)OCC[N+](C)(C)C [Acetylcholine chloride]	101
NS(=O)(=O)c1cc2c(cc1Cl)NCNS2(=O)=O [Hydrochlorothiazide]	107
CCN(CC)CCNC(=O)c1c(C)[nH]c(/C=C2\C(=O)Nc3ccc(F)cc32)c1C [Sunitinib Malate]	119
Cc1ncc(C[n+]2csc(CCO)c2C)c(N)n1 [Thiamine HCl]	104
CCCCCCCCCCC[C@@H](C[C@@H]1OC(=O)[C@H]1CCCCCC)OC(=O)[C@H](CC(C)C)NC=O [Orlistat]	112
O=c1c(-c2ccc(O)cc2)coc2cc(O)ccc12 [Daidzein]	107
O=C(O)/C=C/c1ccc(Cn2ccnc2)cc1 [Ozagrel]	107
Cc1cccc(C)c1NC(=O)C1CCCCN1C (stereo not given) [Mepivacaine HCl]	110
CC[C@@]1(O)C(=O)OCc2c1cc1n(c2=O)Cc2cc3c(CN(C)C)c(O)ccc3nc2-1 [Topotecan HCl]	30.9
N[C@@H]1CCCCN(c2c(F)cc3c(=O)c(C(=O)O)cn(C4CC4)c3c2Cl)C1 [Besifloxacin HCl]	99.5
O=P(O)(O)C(O)(Cn1ccnc1)P(=O)(O)O [Zoledronic Acid]	107
C#Cc1cccc(Nc2ncnc3cc(OCCOC)c(OCCOC)cc23)c1 [Erlotinib HCl]	123
CCCOc1ccc(C(=O)OCCN(CC)CC)cc1N [Proparacaine HCl]	92.4
C[C@]12CC[C@H](O)CC1=CC[C@@H]1[C@@H]2CC[C@]2(C)C(c3cccnc3)=CC[C@@H]12 [Abiraterone]	67.9
COc1ccc2[nH]c([S@@+]([O-])Cc3ncc(C)c(OC)c3C)nc2c1 [Esomeprazole magnesium]	114
NC(=O)CC[C@H](N)C(=O)O [L-Glutamine]	97.4

Structure (SMILES)	relative cell viability
CS(=O)(=O)c1ccc(C(=O)Nc2ccc(Cl)c(-c3ccccn3)c2)c(Cl)c1 [Vismodegib]	110
N#CC[C@H](C1CCCC1)n1cc(-c2ncnc3[nH]ccc23)cn1 [Ruxolitinib]	96.6
CC[C@@H]1/C=C(\C)C[C@H](C)C[C@H](OC)[C@H]2O[C@@](O)(C(=O)C(=O)N3CCCC[C@H]3C(=O)O[C@H](/C(C)=C/[C@@H]3CC[C@H](Cl)[C@H](OC)C3)[C@H](C)[C@@H](O)CC1=O)[C@H](C)C[C@@H]2OC [Pimecrolimus]	99.1
C#CCC(Cc1cnc2nc(N)nc(N)c2n1)c1ccc(C(=O)N[C@@H](CCC(=O)O)C(=O)O)cc1 (stereo not given in full) [Pralatrexate]	42.7
CCOCC(O)COc1ccc(NC(=O)CC[S+](C)C)cc1 (stereo not given) [Suplatast tosylate]	101
CCN(CC)CCOC(=O)C(c1ccccc1)c1ccccc1 [Adiphenine HCl]	97.4
NC(=O)c1cn(Cc2c(F)cccc2F)nn1 [Rufinamide]	106
COc1nc(C)nc(Cl)c1NC1=NCCN1 [Moxonidine]	103
NC(=O)c1ncn([C@@H]2O[C@H](CO)[C@@H](O)[C@H]2O)n1 [Ribavirin]	104
CN1CCC(=C2c3ccccc3CC(=O)c3sccc32)CC1 [Ketotifen fumarate]	100
O=C1c2ccccc2C(=O)C1c1ccccc1 [Phenindione]	107
O=P(O)(O)C(Cl)(Cl)P(=O)(O)O [Clodronate Disodium]	111
COc1ccc2[nH]c([S@@+]([O-])Cc3ncc(C)c(OC)c3C)nc2c1 [Esomeprazole sodium]	96
CO[C@H]1C(=O)[C@]2(C)[C@@H](OC)C[C@H]3OC[C@@]3(OC(C)=O)[C@H]2[C@H](OC(=O)c2ccccc2)[C@]2(O)C[C@H](OC(=O)[C@H](O)[C@@H](NC(=O)OC(C)(C)C)c3ccccc3)C(C)=C1C2(C)C [Cabazitaxel]	27.2
Nc1cccc2c1CN(C1CCC(=O)NC1=O)C2=O (stereo not given) [Lenalidomide]	117
CCCN[C@H]1CCc2nc(N)sc2C1 [Pramipexole]	98.9
C#C[C@]1(O)CC[C@H]2[C@@H]3CCc4cc(O)ccc4[C@H]3CC[C@@]21C [Ethinyl Estradiol]	105
Cc1cnc(C(=O)NCCc2ccc(S(=O)(=O)NC(=O)NC3CCCCC3)cc2)cn1 [Glipizide]	97.1
O=C1N=C(O)NC1(c1ccccc1)c1ccccc1 [Phenytoin sodium]	101
